# In the supplement of paper PMC6555819:
# Tested on: RXRa DBDmut IVT, anti-RXR (DBD mutation: RXRa K156A/R161A, NR concentration 90 nM)
# Experiment: PBM binding z-score (relative to random genomic background probes); higher = stronger binding; sequences stand for … in GC…GCGATTGACAGCGTAGAATGAAGG
# Outline: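 Scanned fluorescence from custom Agilent 4×180K protein-binding microarrays was regression-normalized. Binding z-scores use random background probes as reference. Ligand-free nuclear receptor dimers were incubated on the arrays for 1 h and detected with antibodies against each partner (one per run).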
row,Sequence,PBM binding z-score
1,TCGAGTAGGTTAGGGGCATTGAGAATGGCGTCGA,0.205
2,TCGTATAGGTAAACAGGTGAAAGTCCGTAAGTTA,1.41
3,CTCGAAAGGTCGGATGAGGTGAGTATACGGATAA,0.982
4,CAAACTAGATCAAGGTCAAAGTCGGTTTGTGCCA,2.46
5,CATAGCAGGCCAATCTGGGTCACTCAAGGCTTGA,-0.0976
6,AGAATGAGGTTATACGAAGATCAGGGAAGAAAGT,1.38
7,GCTGCTAGGTGAACTGATGGTCAGCTAAAGCTCG,-0.22
8,CGACCTAGGTCAGAACAGGACAGTGAAGGATGAT,0.773
9,CGAACTAGGTCATAACAGGACAGTGAAGGATGAT,1.66
10,TCGGGTAGGTTAGTCGGGGCATTCAGCCAACATA,0.58
11,CATACATGGTCAGCTAGGCCAGAGTAGGGACGGC,-0.604
12,TCTATTAGTTGAAGGGCAACCAACGAGTCCGTTT,1.46
13,CAAACTAGGTCACGAAAGGTGAAAGTCGAATGAC,1.59
14,GCAGACAGGTGACACGCAGGTAACTCAGGGTGGC,-0.855
15,AGAATGAGGTTAAGATCAGGTAAACAGAATACAT,1.17
16,CCTACTGGGCCAAAGGTCATTGAATCCAATGCTC,1.05
17,TCGAGTTGGTCAAAGGTCACACACTCGAAATGCG,2.1
18,TCCTATAGGTAATACAGGTGAAAGTCGGCATCTA,1.05
19,GATACAGGGTCAGCTAGAGCCCAGAGTATGGAAA,1.25
20,TCGAGTAGGTTAGGGGCATTTAGAATGGCGTCGA,0.475

row,Sequence,PBM binding z-score
1,CGAACTAGGTCAAGGGCAGTGAATCTCCGCACGC,1.59
2,TAGCCTAGGTCATGAGGGCCAGTATAGTGTCGGC,0.234
3,CGTCCAAGGTCATAGGAGGGCAGTGAAGACAGAT,3.81
4,GCTCCTAGGTCAGGTTGGTCAGCTAACGGGTACG,0.888
5,ATCTAAAGGTCGACGAGGTGAGTATACACCGTTT,1.52
6,ATATGTAGGTTAGCTGGGGTCATCCAGACTAGGC,1.31
7,CAAACTAAGTCAAAGGTCAAAGTCGAGCCAACCA,2.2
8,AATACAGGGTCATCGTAGGCCAGAGAACGCACAG,3.55
9,TCATATAGGTATATGCTAGGTGAAAGTCCGATCT,1.6
10,ACTTACGGGCCAACGAGGTTATAGCACGCGTATA,0.889
11,TCATATAGGTAAATGCTAGGTGAGAGTCCGATCT,1.03
12,GCGCCTGGGGCATCAGCAGGTTACCATAACTTAA,-0.312
13,TTACCAAGGTGAGCTGAGGGCGTTGATCCAACTC,-0.14
14,ACTATTAGTTGAGACGAGGGCAACCGATAGGTTG,0.5
15,TTACCAAGGTGAAAGTCGTTGATCCCTCTGTAGA,0.0451
16,CTACCAAGGTGCACAAGGTCGTTGATTACTATTC,1.8
17,AGAATGAGGTTATACCTAGATCAGGGAAGAAAGT,1.51
18,CGTCAAAGTTCAACTAAGGTACCGTAAAGCACGC,4.77
19,TCTCGGAGGACACGAAGGCCAGAGCTTTCCAGAG,0.482
